Screening data deposited in PubChem by National Center for Advancing Translational Sciences (NCATS).
Hits are enriched below; roughly 5.5% of the tested compounds scored in any of these assays.
CBFb-RUNX1 inh = qHTS Assay for Compounds Blocking the Interaction Between CBF-beta and RUNX1 for the Treatment of Acute Myeloid Leukemia; Runt-related transcription factor 1 (Homo sapiens) + Core-binding factor subunit beta …; AlphaScreen CBFb-His/RUNX1-biotin binding, biochemical; Potency, µM (top dose mostly 59.8 µM), usual class: inhibitors; 230,000 tested, under 10 active
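AlphaScreen proximity signal reports loss of binding between His-tagged CBF-beta and biotin-labelled RUNX1, each at 30 nM. Proteins are pre-associated for 20 minutes, compounds added for 15 minutes, then beads for 90 minutes, all at ambient temperature.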
Six1-Eya2 blk = qHTS Assay for Inhibitors of the Six1/Eya2 Interaction. Homeobox protein SIX1 (Homo sapiens) + Protein phosphatase EYA2 (Homo sapiens), …. AlphaScreen GST-Six1/His-Eya2 binding, biochemical; stronger effect = lower value. activity change, % (no concentration beside the values). 360,000 tested, 0.56% active. AID 651725, 2012; in the data active means activity change below about -65%; inconclusive means mostly about -30% to -63%
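Compounds are tested against tagged Six1 and Eya2 proteins bridged by glutathione donor and nickel acceptor beads; after a one-hour incubation at 37 °C without light, AlphaScreen emission is recorded.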
VP16 counter = VP16 counterscreen qHTS for inhibitors of ROR gamma transcriptional activity. Potency, µM (top dose mostly 53.6 µM), most hits filed as inhibitors. 310,000 tested, 3.5% active. Drosophila S2 Gal4-VP16 UAS-luciferase, luminescence, 20 h;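 further: Gal4-VP16 expression switched on by copper sulfate through the metallothionein promoter; nearly all actives have a fitted effect of over 50% in size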
CtBP-E1A blk = qHTS Assay for Inhibitors of the CtBP/E1A Interaction. 340,000 tested, 0.49% active. AlphaScreen GST-E1A/His-CtBP binding, 1536-well; stronger effect = lower value. CtBP / adenovirus E1A interaction (AlphaScreen). activity change, % (test concentration not listed). AID 651724, 2012; in the data active means activity change below about -65%; inconclusive means mostly about -30% to -63%
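Homogeneous bead-based format: GST-tagged E1A captured on glutathione donor beads, His-tagged CtBP on nickel acceptor beads; compounds precede bead addition by 2 h at 37 °C.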
MBNL1 CUG block = qHTS Assay for Inhibitors of MBNL1-poly(CUG) RNA binding; Muscleblind-like protein 1 (Homo sapiens), Q9NR56; TR-FRET MBNL1-His/biotin-(CUG)12 binding, 665/545 ratio; Potency, µM (titrated, usually from 57.5 µM), most hits filed as inhibitors; 280,000 tested, 0.036% active; active means well fitted inhibition curve with a large enough effect in the signal ratio, with a control signal flat, not every such curve was filed as active; inconclusive means small, poorly fitted or top-dose-only effect, or effect the other way, or a change in a side signal; inactive means no such curve, though single readings can be large or run the other way; the % refers to the signal ratio
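TR-FRET between His-tagged MBNL1 and biotin-(CUG)12 RNA, detected with Tb anti-His antibody (0.055 ng/ul) and streptavidin-XL665 (5 nM), 60 min at room temperature. Compounds titrated 92 nM to 58 uM; 665/545 nm ratio normalized to buffer and complex controls.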
RORg inh = qHTS for inhibitors of ROR gamma transcriptional activity | Nuclear receptor ROR-gamma (Mus musculus), P51450 | Drosophila S2 Gal4-RORgamma UAS-luciferase reporter, 20 h | Potency, µM (highest dose often 53.6 µM), usual class: inhibitors | 310,000 tested, 5.4% active | AID 2551, 2010; further: nearly all actives have a fitted effect of over 60% in size
Target sequence (P51450 whole entry, looked up, the tested form may be a part): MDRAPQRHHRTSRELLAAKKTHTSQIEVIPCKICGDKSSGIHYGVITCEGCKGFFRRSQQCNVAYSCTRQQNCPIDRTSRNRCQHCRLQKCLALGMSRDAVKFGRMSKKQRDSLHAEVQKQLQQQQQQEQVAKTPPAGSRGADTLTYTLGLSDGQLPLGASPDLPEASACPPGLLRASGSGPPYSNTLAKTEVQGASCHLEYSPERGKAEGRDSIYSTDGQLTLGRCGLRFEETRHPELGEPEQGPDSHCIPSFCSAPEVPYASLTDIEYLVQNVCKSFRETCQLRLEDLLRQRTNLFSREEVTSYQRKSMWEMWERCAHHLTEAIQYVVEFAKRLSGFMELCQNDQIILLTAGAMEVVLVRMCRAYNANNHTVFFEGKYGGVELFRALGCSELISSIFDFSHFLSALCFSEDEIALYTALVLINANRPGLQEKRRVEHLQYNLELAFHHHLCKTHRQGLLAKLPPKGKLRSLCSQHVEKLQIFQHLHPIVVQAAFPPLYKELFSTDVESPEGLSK
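Drosophila Schneider cells stably carrying a metallothionein-driven Gal4 DBD–ROR gamma fusion and a UAS-Photinus luciferase reporter were exposed to compound for 1 hr, then induced with copper sulfate (700 uM final) for 20 hr at ambient temperature before luminescence reading.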
A number is an active result; – = inactive; ? = inconclusive; · = no result given. Unless noted, the call rests on the fitted dose curve; in most records, active means well fitted curve in the direction sought with a large enough effect; inconclusive means small, poorly fitted or top-dose-only effect, or another doubt; inactive means no such curve, though single readings can be large; an effect the other way counts as inactive or inconclusive.

SMILES	CBFb-RUNX1 inh	Six1-Eya2 blk	VP16 counter	CtBP-E1A blk	MBNL1 CUG block	RORg inh
CN(Cc1ccccc1)C(=O)[C@H](Cc1ccc2ccccc2c1)NC(=O)[C@@H]1CCCN1C(=O)Nc1ccccc1[N+](=O)[O-]	?	·	–	·	·	–
O=C(NNC1=NS(=O)(=O)c2ccccc21)c1ccccc1	–	–	?	–	–	13µM
O=C(Nc1ccccc1C(=O)N/N=C/c1ccco1)c1ccc(Cl)cc1	–	–	3.98µM	·	–	2.82µM
C=CCSc1n[nH]c(-c2ccc(OCCC)cc2)n1	–	–	?	–	–	10µM
Oc1c(CN2CCOCC2)cc(CN2CCOCC2)c(O)c1O	·	–	·	–	·	·
O=C(Nc1nnc(-c2ccc(Cl)cc2)o1)c1ccc(N2C(=O)CCC2=O)cc1	–	–	2.8µM	–	·	1.1µM
O=C(COC(=O)C1CC2CCCC(C1)C2=O)NNC(=O)c1ccc([N+](=O)[O-])cc1 (configuration not stated)	·	–	·	–	·	·
COc1ccc(N=C2C(=Nc3ccc(OC)cc3)N(c3ccc(OC)cc3)C(=S)N2C)cc1	–	-69	–	-80	–	–
NC(=O)c1ccsc1NC(=O)CS(=O)(=O)c1ccccc1	·	–	·	–	·	·
COc1ccc2cc(C(=O)N3CCN(Cc4ccc5c(c4)OCO5)CC3)[nH]c2c1	·	–	–	-97	–	–
CC(CCc1ccccc1)NC(=O)c1ccc(NC(=O)c2ccccc2)cc1 (configuration not stated)	–	–	?	–	–	2.8µM
COc1cccc(C(=O)Nc2ccc3c(c2)OCO3)c1OC	·	–	–	–	–	?
O=C(NCc1ccncc1)[C@@H]1CCCN1C(=O)[C@@H]1CCCN1C(=O)c1c(F)cccc1F	·	–	·	–	·	·
COc1ccc(C(=O)NC(=S)N(C)C2CCCCC2)cc1Br	·	–	0.71µM	–	–	0.71µM
COc1ccc(CC(=O)Oc2ccc(C)cc2C)cc1	·	–	–	–	–	–
O=C1/C(=C/c2ccccn2)COc2ccccc21	–	–	–	–	–	–
Cc1cc(C(F)(F)F)nn1CC(=O)NNC(=S)NCC(C)C	–	–	–	–	–	7.1µM
S=C(NCC1CCCO1)NC1CCCC1 (configuration not stated)	–	–	–	–	–	13µM
CCc1cc(C(=O)c2ccc(Br)cc2)c(NC(=O)CN(CC)CC)s1	·	–	11µM	–	–	6.3µM
O=[N+]([O-])c1cccc(C=NNc2ccc3ccccc3n2)c1O	·	-91	·	-95	·	·
COc1ccccc1/C=C\C=N\NC(=O)c1ccco1	–	–	?	–	?	?
O=C(CCCNC(=O)c1ccc(Cl)cc1)Nc1ccc(Br)cc1	·	–	–	–	–	–
COc1cccc(-c2nnn(CCC(=O)O)n2)c1	–	–	–	–	–	–
c1ccc(-c2nn[nH]n2)cc1	–	–	–	–	–	–
CN1CCC(=O)N(CCOc2ccccc2)CC1	·	-83	–	-86	–	–
O=C(NNC(=S)NC(=O)c1ccccc1[N+](=O)[O-])c1ccccc1O	?	-73.5	–	-94.3	–	–
O=C(CCl)Nc1cc(-c2ccccc2)nn1-c1ccccc1	–	–	?	–	–	14µM
NC(N)=Nc1nc(C2COc3ccccc3O2)cs1 (configuration not stated)	–	–	–	–	–	?
O=C1c2ccccc2C(=O)c2cc(S(=O)(=O)Nc3cccc4cccnc34)ccc21	?	·	–	·	·	0.89µM
COc1ccc(/C=C/C(=O)Nc2cccc(C(C)=O)c2)cc1	–	–	6.3µM	–	–	3.2µM
